Some structures have more than one record in an assay (separate samples or runs), and their calls can disagree. Calls of active or inactive are those of the source. The calls were made as follows: active = hit-call score of the fitted dose curve at least 0.9, where 1 is the maximum; inactive = score below 0.9.

From PubChem BioAssay (EPA / NIEHS) come the findings set out here.

The assay can be described thus: APR_HepG2_p53Act_24hr: Apredica 24-hour HepG2 Assay for p53 Activation (AID 2282913). Conditions: high-content imaging, actives raise or lower the signal. As to the method:
APR_HepG2_24hr is a cell-based, multiplexed-readout assay that uses HepG2, a human liver cell line, with measurements taken at 24 hours after chemical dosing in a 384-well plate.APR_HepG2_p53Act_24hr is one of 10 assay component(s) measured or calculated from the APR_HepG2_24hr assay. It is designed to make measurements of dna content, a form of viability reporter, as detected with fluorescence intensity signals by HCS Fluorescent Imaging technology.Data from the assay component APR_HepG2_p53Act_24hr was analyzed into 1 assay endpoint. This assay endpoint, APR_HepG2_p53Act_24hr, was analyzed with bidirectional fitting relative to DMSO as the negative control and baseline of activity. Using a type of viability reporter, measures of protein for gain or loss-of-signal activity can be used to understand the signaling at the pathway-level as they relate to the gene TP53. Furthermore, this assay endpoint can be referred to as a primary readout, because this assay has produced multiple assay endpoints where this one serves a signaling function. To generalize the intended target to other relatable targets, this assay endpoint is annotated to the dna binding intended target family, where the subfamily is tumor suppressor.
Cells were treated with dimethyl sulfoxide (DMSO) as a solvent control at a final concentration of 0.5% v/v or with compounds in DMSO with a resulting final DMSO concentration of 0.5% v/v. Compound treatment was done at concentrations of 0.39, 0.78, 1.56, 3.12, 6.24, 12.5, 25, 50, 100, and 200 uM in duplicate on each plate. Cells were treated with compounds for 1, 24, or 72 hr. Carbonyl […] m-chloro-phenylhydrazone (CCCP) and taxol were used as positive controls for mitochondrial function and cytoskeletal stability, respectively; DMSO served as the negative control for this experiment. Cells were fixed by the direct addition of 50 uL formaldehyde in Hank's Balanced Salt Solution (HBSS) to a final concentration of 3.7%. After incubation in the fixation medium for 30 min at room temperature (293-298 K), cells were rinsed twice with HBSS and treated with cell permeabilization buffer (16 uL of 0.5% Triton X-100) for 10 min at room temperature (293-298 K) before labeling. For mitochondrial membrane potential and mitochondrial measurements, pre-fixed cells were incubated with 50 uL of MitoTracker Red CMXRos (Invitrogen) at a concentration of 250 nM for 30 min before fixation. In the remaining cases, post-fixed cells were labeled by incubation with a multiplexed mixture of primary antibodies in HBSS for 60 min at room temperature (293-298 K) to detect immunoreactivity of c-Jun (1:500), phospho-histone H3 (1:100), phospho-histone H2A.x (1:200), p53 (1:400), alpha-tubulin (1:200) and Hoechst 33342 (2 ug/mL). Cells were labeled for multiplexed imaging on two separate plates: a) Hoechst 33342, MitoTracker Red, phospho-histone H3, and alpha-tubulin, and b) Hoechst 33342, phospho-histone H2A.x, and c-Jun. A final rinse with HBSS (50 uL) was performed before analysis. The primary and secondary antibodies for the proteins were phospho-histone H3 (rabbit anti-phospho-histone H3 and FITC-donkey anti-rabbit IgG), phospho-histone H2A.x (mouse anti-phospho-histone H2A.x and FITC-donkey anti-mouse IgG), c-Jun (rabbit anti-phospho-c-Jun and Cy3-donkey anti-rabbit IgG), p53 (sheep anti-p53 and Cy5-donkey anti-sheep IgG), alpha-tubulin (mouse anti-alpha-tubulin and Cy5-donkey anti-mouse IgG). These antibodies are available as the CellCiphr HepG2 assay kit (Millipore).Digital images of each well were captured using a Cellomics ArrayScan VTI (Thermo Scientific Cellomics) (0.8 NA objective, 0.63x optical coupler, and XF-93 filter set) at 20x magnification. The images were acquired using the autofocus feature of the ArrayScan instrument, which entails the following steps. First, the camera focuses on channel 1 (Hoechst 33342), where nuclei are identified. Second, a Z offset of 1 um is used for capturing mitochondria (MitoTracker Red). […]
`CCC(C)(C)c1ccc(O)c(C(C)(C)CC)c1`: the AC50 is 32.1 µM (active).
As for `O=c1[nH]c(=O)[nH]c(=O)[nH]1`, the compound was called inactive.
Consider `O=C(O)C(Cl)(Cl)Cl`, for which the AC50 is 165 µM (active) and the compound was called inactive.
For `O=C1C2(Cl)C3(Cl)C4(Cl)C(Cl)(Cl)C5(Cl)C3(Cl)C1(Cl)C5(Cl)C24Cl` (centres undefined), the outcome was inactive.
In the case of `CCN1CCC2(CC1)COc1cc3c(cc12)N(C(=O)c1ccc(-c2ccc(-c4nnc(C)o4)cc2C)cc1)CC3`, the AC50 is 25.8 µM (active).
Turning to `CC(C)(C)CC(C)(C)c1ccc(O)cc1`, the AC50 was 35 µM (active).
As for `O=C(O)C(F)(F)C(F)(F)C(F)(F)C(F)(F)C(F)(F)C(F)(F)F`, the call was inactive.
Consider `CC(C)(C)c1cc(O)ccc1O`, for which the outcome was inactive.
Turning to `CC(C)(OO)c1ccccc1`, the concentration at half-maximal activity (AC50) was 65.8 µM (active).
For `CCCCCCCCc1ccc(O)cc1`, the AC50 was 67.3 µM (active).
For the compound `ClC1(Cl)C2(Cl)C3(Cl)C4(Cl)C(Cl)(Cl)C5(Cl)C3(Cl)C1(Cl)C5(Cl)C24Cl` (centres undefined), the compound was called inactive.
Turning to `Cn1sc(Cl)cc1=O`, the concentration at half-maximal activity (AC50) is 113 µM (active).
Still for that read-out and setting: with `NC(=O)O` the figure was 9.29 µM (active).
Take `C[C@]12CCC(=O)C[C@@H]1CC[C@@H]1[C@@H]2CC[C@]2(C)[C@@H](O)CC[C@@H]12`: the compound was classed as inactive.
On to `O=C(Nc1ccc2[nH]ccc2c1)c1cc2cc(F)ccc2n1Cc1cccc(F)c1`, for which the AC50 is 34.5 µM (active).
On to `Oc1cccc2cccnc12`, for which the AC50 was 25.9 µM (active).
Same read-out and setting: with `C[C@@H]1C[C@@H]([C@H](O)CC2CC(=O)NC(=O)C2)C(=O)[C@@H](C)C1` the figure was 21.7 µM (active).
With `ClCC(Cl)CCl`, the compound was classed as inactive.
For `O=C(O)C(F)(F)C(F)(F)C(F)(F)C(F)(F)C(F)(F)C(F)(F)C(F)(F)C(F)(F)C(F)(F)C(F)(F)F`, the AC50 was 66.9 µM (active).
As for `CC12CC1(C)C(=O)N(c1cc(Cl)cc(Cl)c1)C2=O` (centres undefined), the compound was called inactive.
As to `CC(=O)[O][Hg][c]1ccccc1`, the result was inactive.
`Cc1ccccc1N`: the outcome was inactive.
Turning to `CCC(=O)C(CC(C)N(C)C)(c1ccccc1)c1ccccc1` (centres undefined), the call was inactive.
Still for that read-out and setting: with `C=CC(=O)OCCCCCC(C)C` the entry was “inactive”; with `CN(C)N=O`, “inactive”.
Turning to `CC(C)(c1ccccc1)c1ccc(O)c(C(C)(C)c2ccccc2)c1`, the AC50 is 40.8 µM (active).
Regarding `C=C(C)C(=O)[O][Sn]([CH2]CCC)([CH2]CCC)[CH2]CCC`, the AC50 is 0.294 µM (active).
For `COc1cc(-c2ccc(N)c(OC)c2)ccc1N`, the result was inactive.
